Screening results: PubChem, several laboratories
An excerpt weighted towards active compounds, which were near 0.68% of everything screened.
ugtP null kill: compounds lethal to S. aureus RN4220 ugtP deletion mutant; OD600 growth, 16 h; growth inhibition, % (concentration not given with the values); hit rate 0.54% among 330,000; AID 1259309; in the data active = growth inhibition above about 68%
Mtb hypoxia rep: inhibitors of hypoxia-regulated fluorescent reporter in Mycobacterium tuberculosis | hit rate 0.1% among 300,000 | fluorescence inhibition, % (concentration not given with the values) | M. tuberculosis hypoxia-regulated fluorescent reporter, fluorescence | AID 1159583; in the data active = fluorescence inhibition mostly above about 23%, no sharp cut-off; inactive = mostly below about 17%
Mtb betalactam: beta-lactam sensitization of Mtb H37Rv. AID 434955. inhibition, % at 25 µM. M. tuberculosis H37Rv growth with meropenem, percent inhibition. hit rate 0.27% among 330,000; call rule not given here;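 also: growth measured after seven days incubation then overnight dye step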
Rv3671c protease: inhibits the M. tuberculosis serine protease Rv3671c. hit rate 0.048% among 320,000. inhibition, % at 5.96 µM. P9WHR9. AID 2606; in the data active = inhibition above about 38%;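 also: extracellular domain of Rv3671c used as enzyme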
RN4220 kill: S. aureus RN4220 growth inhibition; OD600, 16 h; inhibition, % (test concentration not listed); hit rate 0.33% among 330,000; AID 1259311; in the data active = inhibition above about 85%
Mtb UGM inh: blocks M. tuberculosis UGM enzyme; P9WIQ1; purified UGM, fluorescence polarization probe displacement; inhibition, % at 10 µM; hit rate 0.06% among 320,000; in the data active = inhibition above about 10%, passing the limit was not always enough
Target sequence (P9WIQ1 whole entry, looked up): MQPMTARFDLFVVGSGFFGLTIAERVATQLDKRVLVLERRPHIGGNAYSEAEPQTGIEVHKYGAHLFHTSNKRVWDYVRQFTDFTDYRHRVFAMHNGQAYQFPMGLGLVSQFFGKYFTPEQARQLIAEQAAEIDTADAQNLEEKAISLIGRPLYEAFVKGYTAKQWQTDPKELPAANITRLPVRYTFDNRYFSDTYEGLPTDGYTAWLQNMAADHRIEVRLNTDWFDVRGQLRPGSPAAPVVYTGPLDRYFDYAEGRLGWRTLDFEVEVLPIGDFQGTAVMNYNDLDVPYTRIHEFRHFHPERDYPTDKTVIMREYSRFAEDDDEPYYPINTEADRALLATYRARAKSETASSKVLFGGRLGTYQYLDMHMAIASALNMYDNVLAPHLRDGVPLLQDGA
Hits are given with their value.

What do the screens show for `Oc1ccc(C=NNc2ccnc3cc(Cl)ccc23)c(O)c1`?
ugtP null kill: inactive; Mtb hypoxia rep: inactive; RN4220 kill: inactive

How did CC(C)Cn1c(=O)c(C(=O)NN=Cc2cccc(F)c2)c(O)c2ccccc21 do in these assays?
ugtP null kill: 99.1; Mtb hypoxia rep: inactive; RN4220 kill: 100.5

Results for Cc1ccc(C2C3C(=O)N(c4ccccc4)C(=O)C3[C@]3(Cc4ccccc4)C(=O)N(CC4CC4)CC(=O)N23)o1 (stereo not given in full) ?
ugtP null kill: inactive; Mtb hypoxia rep: inactive; RN4220 kill: inactive

How did Cc1ccc(CN=C2Nc3ccccc3CS2)cc1 do in these assays?
ugtP null kill: 82.2; Mtb hypoxia rep: inactive; Mtb betalactam: inactive; Rv3671c protease: inactive; RN4220 kill: inactive; Mtb UGM inh: inactive

How did Cc1ccc(OCC(=O)c2c(O)c3ccccc3oc2=O)cc1C do in these assays?
ugtP null kill: inactive; Mtb hypoxia rep: inactive; Mtb betalactam: inactive; Rv3671c protease: inactive; RN4220 kill: inactive; Mtb UGM inh: inactive

What do the screens show for `Nc1nc(NCc2ccco2)nc(N2CCCCCC2)c1[N+](=O)[O-]`?
ugtP null kill: 98; Mtb hypoxia rep: inactive; Mtb betalactam: inactive; Rv3671c protease: inactive; RN4220 kill: 95

Results for COc1ccc(C2C3C(=O)N(C(C)(C)C)C(=O)C3[C@]3(Cc4ccc(Cl)cc4)C(=O)N(c4ccc(OC)cc4)C(=O)N23)cc1 (stereo not given in full) ?
ugtP null kill: inactive; Mtb hypoxia rep: inactive; RN4220 kill: inactive

Results for COc1c(N2CCNC(C)C2)c(F)cc2c(=O)c(C(=O)O)cn(C3CC3)c12 (stereo not given) ?
ugtP null kill: 99.5; Mtb betalactam: inactive; Rv3671c protease: inactive; RN4220 kill: 100.2; Mtb UGM inh: inactive

Results for CC(NCc1cccnc1)=C(C#N)C(=O)NCc1ccccc1 ?
ugtP null kill: inactive; Mtb hypoxia rep: inactive; RN4220 kill: inactive

What do the screens show for `CCC1OC(=O)C(C)C(OC2C[C@@](C)(OC)C(O)C(C)O2)C(C)C(O[C@@H]2OC(C)CC(N(C)C)C2O)[C@](C)(O)CC(C)C(=NOCOCCOC)C(C)C(O)[C@]1(C)O` (stereo not given in full)?
Mtb betalactam: inactive; Rv3671c protease: inactive; Mtb UGM inh: inactive

How did COc1ccc(NC(=O)N(C)CC2Oc3ccc(NC(=O)CCC(F)(F)F)cc3C(=O)N(C(C)CO)CC2C)cc1 (stereo not given) do in these assays?
ugtP null kill: inactive; Mtb hypoxia rep: inactive; RN4220 kill: inactive

What do the screens show for `Cc1ccc(C)c(N2CCN(S(=O)(=O)c3ccc4c(c3)NC(=O)CC(=O)N4)CC2)c1`?
ugtP null kill: 90; Mtb hypoxia rep: inactive; Mtb betalactam: inactive; Rv3671c protease: inactive; RN4220 kill: inactive; Mtb UGM inh: inactive

What do the screens show for `CCCOc1ccc(C(=O)O/N=C(\CC)c2ccc(C)cc2)cc1`?
Mtb betalactam: inactive; Rv3671c protease: inactive; Mtb UGM inh: inactive

Results for COC(=O)C1CC2CCC(O)CC2N1Cc1ccc(C)s1 (stereo not given) ?
ugtP null kill: inactive; Mtb hypoxia rep: inactive; RN4220 kill: inactive

Results for O=c1c2ccccc2nc(/C=C/c2ccccc2O)n1-c1ccccc1O ?
Mtb betalactam: inactive; Rv3671c protease: inactive; Mtb UGM inh: inactive

What do the screens show for `Cn1cc(/C=C/c2cc[n+](C)cc2)c2cc(Cl)ccc21`?
ugtP null kill: inactive; Mtb hypoxia rep: 35.4; Mtb betalactam: inactive; Rv3671c protease: inactive; RN4220 kill: inactive; Mtb UGM inh: inactive

Results for C#CCOCCOCCOCCNc1nc(N2CCN(C(=O)C(Cc3ccc(O)cc3)n3cc(C(N)C(C)CC)nn3)CC2)nc(N2CCN(C(=O)C(C(C)CC)n3cc(C(N)COC(=O)C(F)(F)F)nn3)CC2)n1 (stereo not given) ?
ugtP null kill: inactive; Mtb hypoxia rep: inactive; RN4220 kill: inactive

Results for COc1c(N2CCN(C(=S)NC3CC4CCC3C4)C(C)C2)c(F)cc2c(=O)c(C(=O)O)cn(C3CC3)c12 (stereo not given) ?
ugtP null kill: 100.1; Mtb betalactam: inactive; Rv3671c protease: inactive; RN4220 kill: 100.4; Mtb UGM inh: inactive

Results for CCCCCCCn1c(=O)c(C(=O)Nc2cnccn2)c(O)c2ccccc21 ?
ugtP null kill: 97.6; Mtb betalactam: inactive; Rv3671c protease: inactive; RN4220 kill: 98.2; Mtb UGM inh: inactive

How did CCCc1nnc(NC(=O)c2c(O)c3cccc4c3n(c2=O)CC4)s1 do in these assays?
ugtP null kill: 100.3; Mtb hypoxia rep: 56.0; Mtb betalactam: inactive; Rv3671c protease: inactive; RN4220 kill: 100.6; Mtb UGM inh: inactive

What do the screens show for `CO[C@@]1(NC(=O)C2SC(=C(C(N)=O)C(=O)O)S2)C(=O)N2C(C(=O)O)=C(CSc3nnnn3C)CS[C@@H]21` (stereo not given in full)?
Mtb betalactam: inactive; Rv3671c protease: inactive; Mtb UGM inh: inactive

How did O=C(Nc1cccc(NC(=O)c2cccc(F)c2)n1)c1cccc(F)c1 do in these assays?
ugtP null kill: inactive; Mtb hypoxia rep: inactive; Mtb betalactam: inactive; Rv3671c protease: inactive; RN4220 kill: 90.3; Mtb UGM inh: inactive

Results for CCCCN1C(=N)N([C@@H](CCC)CN2CCC[C@H]2CN2C(N)=NC[C@H]2CC(C)C)C[C@H]1Cc1ccccc1 ?
ugtP null kill: inactive; Mtb hypoxia rep: inactive; Mtb betalactam: inactive; Rv3671c protease: inactive; RN4220 kill: inactive

What do the screens show for `CO[C@@]1(NC(=O)C2SC(=C(C(N)=O)C(=O)O)S2)C(=O)N2C(C(=O)O)=C(CSc3nnnn3C)CSC21` (stereo not given in full)?
ugtP null kill: 100; Mtb hypoxia rep: inactive; RN4220 kill: 100

How did O=C(O)c1cn(-c2ccc(N3CCCC3)c(F)c2)c2c(F)c(F)c(F)cc2c1=O do in these assays?
ugtP null kill: 100.3; Mtb hypoxia rep: inactive; Mtb betalactam: inactive; Rv3671c protease: inactive; RN4220 kill: inactive; Mtb UGM inh: inactive

Results for Nc1nnc(-c2ccc([N+](=O)[O-])o2)s1 ?
ugtP null kill: 92; Mtb hypoxia rep: inactive; RN4220 kill: 98

Results for CC=C(C)C(=O)Nc1cccc(C2=NOC3(C2)CC(C(N)=O)N(C(=O)c2ccccc2C(=O)c2ccccc2)C3)c1 (stereo not given) ?
ugtP null kill: inactive; Mtb hypoxia rep: inactive; RN4220 kill: inactive

Results for COC(=O)C1C(c2ccccc2)NC(=O)N(CCc2cc(OC)c(OC)c(OC)c2)C1C (stereo not given) ?
ugtP null kill: inactive; Mtb hypoxia rep: inactive; RN4220 kill: inactive

What do the screens show for `COC(=O)C1=C(c2ccc3ccccc3c2)CC2CCC1N2C(=O)NCCO` (stereo not given)?
ugtP null kill: inactive; Mtb hypoxia rep: inactive; RN4220 kill: inactive

What do the screens show for `COc1ccc2cc(/C=C3\SC(=S)NC3=O)c(N3CCOCC3)nc2c1`?
ugtP null kill: 90; Mtb hypoxia rep: inactive; Mtb betalactam: inactive; Rv3671c protease: inactive; RN4220 kill: 89; Mtb UGM inh: inactive

How did COCCN1C(=O)C(=O)C(=C(O)c2ccc3c(c2)OCCO3)C1c1ccc(C(=O)OC)cc1 (stereo not given) do in these assays?
ugtP null kill: inactive; Mtb hypoxia rep: inactive; RN4220 kill: inactive
